This is one part of a sample in which hits are shown more often than they occur.
aSyn yeast rescue: alpha-synuclein toxicity suppression in yeast; 0.02% of 94,000 active; Potency, µM (highest dose often 46.1 µM), hits mostly activators; S. cerevisiae alpha-synuclein toxicity rescue, BacTiter-Glo growth, 24 h; active means well fitted activation curve with a large enough effect
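Growth restoration measured by BacTiter-Glo luminescence after 24 hr at 30 deg C; alpha-synuclein yeast, raffinose-pregrown to mid-log, were added at OD600=0.02 in galactose medium onto pinned compounds.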
Of the large screens only hits and unclear results are named; the others gave an inactive call.

CCn1nc(C)c2c(-c3ccccc3)cc(=O)n(C(C)C(=O)NCc3ccc(C)cc3)c21 (configuration not stated)	none
CCOCCc1nn2c(=O)cc(COC(=O)c3ccccc3Br)nc2s1	none
CC(=O)N1CCCc2ccc(NC(=O)c3ccc(C(F)(F)F)cc3)cc21	none
CCn1cc2nc(SCC(=O)Nc3cc(OC)cc(OC)c3)n(Cc3ccc(Cl)cc3)c(=O)c2n1	none
Cc1ccc(NC(=O)CN(C)S(=O)(=O)c2ccc3c(c2)CCC(=O)N3)c(C)c1	none
CCCCOc1ccc(C(=O)Nc2cccc(-c3nc4cccnc4s3)c2)cc1	none
O=C(Nc1nc(-c2ccc(Br)cc2)ns1)c1ccc(F)cc1	none
CCc1ccc(CNC(=O)c2ccc(-n3c(C)cc4c3CCC(C)C4)cc2)cc1 (configuration not stated)	none
Cc1ccccc1-c1noc(-c2ccccc2OCC(=O)Nc2ccccc2[N+](=O)[O-])n1	none
CCOc1ccc(CCNC(=O)c2c(C)oc3ncn(CC(C)C)c(=O)c23)cc1	none
COc1ccc(-c2nc3ccc(NS(=O)(=O)c4ccccc4)cc3o2)cc1	none
Cc1oc2ncn(C)c(=O)c2c1C(=O)NCc1ccccc1	none
COC(=O)c1cc(C)nc2c1c(=O)nc(SCc1cccc(C(F)(F)F)c1)n2C1CC1	none
COc1ccc(OC)c(NC(=O)c2cc3c(=O)n4cccc(C)c4nc3n2C)c1	none
CCOc1ccc(NC(=O)c2c(NCc3ccc(C)o3)sc3c2CCCCC3)cc1	none
COc1cccc2sc(N3CCN(C(=O)CCS(=O)(=O)c4ccc(F)cc4)CC3)nc12	none
COc1ccc(C(=O)N2CCN(c3nc4c(C)c(Cl)ccc4s3)CC2)c(OC)c1	aSyn yeast rescue 16µM
CCOC(=O)CSC1=Nc2ccccc2C2=NC(CCC(=O)NCc3ccccc3)C(=O)N12 (configuration not stated)	none
COc1ccc(CCNC(=O)CSc2nc(-c3ccc(F)cc3)cc(C(F)(F)F)n2)cc1OC	none
CCc1ccc(-c2nc(CS(=O)CC(=O)NCCc3ccc(C)cc3)c(C)o2)cc1 (configuration not stated)	aSyn yeast rescue 20µM
O=C(Cc1ccccc1)N(Cc1cccnc1)c1nc2c(Cl)cccc2s1	aSyn yeast rescue 14µM
Cc1ccc(NC(=O)c2oc3ccc(S(=O)(=O)N4CCCCC4)cc3c2C)c(C)c1	none
CCCN(C(=O)Cn1c(=O)oc2cc(Cl)ccc21)c1ccc(C(C)C)cc1	none
Cc1cc(C)c2nc(N(Cc3cccnc3)C(=O)c3cccs3)sc2c1	none
CCOCCCNC(=O)Cn1ncc2c([nH]c3ccc(C)cc32)c1=O	none
COc1cccc(-c2nc(CS(=O)(=O)CC(=O)NCc3ccc(C)cc3)c(C)o2)c1	none
CC(C)(C)NC(=O)C(c1ccc(O)cc1)N(Cc1ccc2c(c1)OCO2)C(=O)CCl (configuration not stated)	none
CCc1c(C)sc2c1CCN(C(=O)Nc1ccccc1Cl)C2c1ccc(OC)cc1 (configuration not stated)	none
Cc1ccc(C)c(CN2C(=O)c3ccccc3S(=O)(=O)c3ccc(C(=O)N4CCN(c5ccccn5)CC4)cc32)c1	none
COc1ccc(C)cc1NC(=O)C(=O)NCCc1csc(-c2ccc(C)cc2)n1	none
CCCN(C(=O)Cn1ncc2c([nH]c3ccccc32)c1=O)c1ccc(F)cc1	none
CC(C)(C)C1CCc2c(sc(NC(=O)c3noc4c3CCCC4)c2C#N)C1 (configuration not stated)	none
COc1cccc2sc(N(Cc3cccnc3)C(=O)COc3ccccc3)nc12	none
Cc1ccc(-n2c(=O)c3c4c(sc3n(Cc3ccccc3C)c2=O)CCC4)cc1C	none
COc1ccc(NS(=O)(=O)c2cc3[nH]c(=O)c(=O)[nH]c3cc2C)cc1OC	none
COc1ccc(-c2nnc(SCC(=O)NCc3ccccc3)nc2-c2ccc(OC)c(OC)c2)cc1OC	none
COc1cc(-c2cc(OC)c3c(C)oc(C)c3c(=O)c2)ccc1OC(=O)c1ccccc1C	none
O=S(=O)(/C(=C/c1ccc(C(F)(F)F)cc1)c1nc2ccccc2[nH]1)c1ccccc1	none
COc1ccccc1CNC(=O)c1ccc(Cn2c(SCc3ccccc3)nc3cccnc32)cc1	none
Cc1sc2c(c1C)c(=O)n(-c1ccccc1)c(=O)n2CC(=O)c1ccc(Cl)cc1	none
CC(C)NC(=O)CSc1cn(CC(=O)N2CCCCCC2)c2ccccc12	none
N#Cc1ccc(CN2C(=O)c3ccccc3Sc3ccc(C(=O)OCc4ccco4)cc32)cc1	none
COc1ccc(-c2[nH]ncc2C(=O)NCc2cccc(Cl)c2)cc1	none
COc1ccc(N(Cc2nnc3n2CCCCC3)C(=O)Nc2cccc(C)c2)cc1Cl	none
COc1ccc2nc(C)cc(Nc3ccc(Cl)c(Cl)c3)c2c1	none
O=C(c1c2c(nc3ccccc13)C(=O)N(C1CCCCC1)C2)N1CCN(c2ccc(F)cc2)CC1	none
COc1cc(-c2nc3cnccn3c2Nc2ccc(C(C)C)cc2)ccc1O	none
Cc1ccc(CCNC(=O)CS(=O)Cc2nc(-c3cccs3)oc2C)cc1 (configuration not stated)	none
Cc1cccc(N2CCN(C(=O)c3sc4nc5n(c(=O)c4c3C)CCC5)CC2C)c1 (configuration not stated)	none
Cc1ccc(NC(=O)c2cc(S(=O)(=O)NC3CCCCCC3)ccc2F)cc1F	aSyn yeast rescue 25µM
O=c1c2oc3ccccc3c2n(Cc2cccc(F)c2)c(=O)n1Cc1ccc2c(c1)OCO2	none
CCOC(=O)c1c(NC(=O)c2noc3c2CC(C(C)(C)C)CC3)sc2c1CCCC2 (configuration not stated)	none
COc1cc2[nH]c(=O)n(CCCCCC(=O)N3CCN(c4ccc(Cl)cc4)CC3)c(=O)c2cc1OC	none
Cc1ccc(S(=O)(=O)Nc2ccc3nc(-c4ccc(F)cc4)oc3c2)cc1	none
CCc1cccc2c(-c3ccccc3)nc(SCC(=O)Nc3ccccc3OC)nc12	none
COc1ccccc1N1CCN(C(=O)c2ccc3c(c2)N(Cc2ccccc2)C(=O)c2ccccc2S3(=O)=O)CC1	none
COc1cccc(Cc2nc3ccccc3nc2SCC(=O)NCc2ccc(C)cc2)c1	none
CCN(CC)S(=O)(=O)c1nnc(NC(=O)COc2ccccc2F)s1	none
CC1CCc2sc(C(=O)NN=C3CCCC3)cc2C1 (configuration not stated)	none
COc1ccc(Cl)cc1NC(=O)Cn1cnc2c1c(=O)n(C)c(=O)n2C	none
Cc1cc(C)c2nc(N(Cc3cccnc3)C(=O)Cc3ccccc3)sc2c1	aSyn yeast rescue 13µM
COc1ccc(S(=O)(=O)N2CCN(CC(=O)Nc3ccc(Cl)c(C(F)(F)F)c3)CC2)cc1	none
Cc1ccn2c(Nc3ccc(C(C)C)cc3)c(-c3cccnc3)nc2c1	none
COc1ccccc1-c1noc(-c2ccc(N3CCOCC3)c([N+](=O)[O-])c2)n1	none
CCOC(=O)c1ccccc1NC(=O)c1sc2ncn(Cc3cccc(F)c3)c(=O)c2c1C	none
Fc1ccc(Nc2nc(SCc3cccc(F)c3)nc3ccccc23)cc1	none
COC(=O)c1ccc(NC(=O)CN2CCCN(Cc3ccc(Cl)cc3)S2(=O)=O)cc1	none
CCC(=O)N1CCc2cc(S(=O)(=O)NC(CC(C)C)C(=O)Nc3cc(C)ccc3OC)ccc21 (configuration not stated)	none
CCC(C)NC(=O)CSc1nc2n[nH]c(C)c2c(=N)n1-c1cc(Cl)ccc1C (configuration not stated)	none
CCc1ccc(-n2nc(CO)c(C(=O)NCCc3ccccc3)n2)cc1	none
CCC(=O)N1CCc2cc(CNS(=O)(=O)c3ccccc3F)ccc21	none

Screening data (PubChem)
